In the assay the test system is Trichuris muris adult worms. The assay can be described thus: mean motility score (Paragon pixel variance) of adult worms (arbitrary units); higher = more motile worms, i.e. less anthelmintic effect; extreme values may be limits of the assay. As to conditions: 100 µM; 24 h. Here is the method:
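Primary ex vivo screen of 409 approved drugs against adult Trichuris muris worms: one worm per well in RPMI-1640 with penicillin/streptomycin, 100 µM drug in 1% DMSO, 37 °C, 5% CO2 for 24 h. Motility was recorded with INVAPP (200-frame movies) and scored with the Paragon pixel-variance algorithm. Values are means of triplicate wells run on three occasions; levamisole was the positive control and DMSO the negative control.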
`CCCCNc1cc(C(=O)O)cc(S(N)(=O)=O)c1Oc1ccccc1` [bumetanide] displayed a mean motility score of 4880.
The compound `Cc1cccc(N(C)C(=S)Oc2ccc3ccccc3c2)c1` [tolnaftate] yielded a mean motility score of 2620.
Next, `C[C@@](Cc1ccc(O)c(O)c1)(NN)C(=O)O` [S-carbidopa]: 3900.
Next, `COC(=O)c1ccc2c(c1)NC(=O)/C2=C(\Nc1ccc(N(C)C(=O)CN2CCN(C)CC2)cc1)c1ccccc1` [nintedanib]: 3140; `C/C(=C\C(=O)OCCCCCCCCC(=O)O)C[C@@H]1OC[C@H](C[C@@H]2O[C@H]2[C@@H](C)[C@H](C)O)[C@@H](O)[C@H]1O` [mupirocin]: 2520; `C=CC[C@@H]1/C=C(\C)C[C@H](C)C[C@H](OC)[C@H]2O[C@@](O)(C(=O)C(=O)N3CCCC[C@H]3C(=O)O[C@H](/C(C)=C/[C@@H]3CC[C@@H](O)[C@H](OC)C3)[C@H](C)[C@@H](O)CC1=O)[C@H](C)C[C@@H]2OC` [tacrolimus]: 0.
Turning to `CC(O)(P(=O)(O)O)P(=O)(O)O` [etidronic acid], the mean motility score was determined as 3300.
In the case of `N[C@@H](CC(=O)O)C(=O)O` [aspartic acid], the mean motility score was 3610.
Next, `CC1=CC(=O)c2ccccc2C1=O` [menadione]: 361; `Nc1ccc(S(N)(=O)=O)cc1` [sulfanilamide]: 2370; `Cl.Fc1ccc([C@@H]2CCNC[C@H]2COc2ccc3c(c2)OCO3)cc1` [paroxetine hydrochloride]: 1300.
`CC(C)(C)NC(=O)[C@H]1CC[C@H]2[C@@H]3CC[C@H]4NC(=O)C=C[C@]4(C)[C@H]3CC[C@]12C` [finasteride] gave a mean motility score of 2080.
For `C=C(CC)C(=O)c1ccc(OCC(=O)O)c(Cl)c1Cl` [ethacrynic acid] the value was 215.
For `Cc1ccc(N(C=C2NCCN2)c2cccc(O)c2)cc1` [phentolamine] the value was 2960.
Compound `CN1C(C(=O)Nc2ccccn2)=C(O)c2ccccc2S1(=O)=O` [piroxicam] registered a mean motility score of 2510.
Next, `CC[N+](CC)(CCNC(=O)C(=O)NCC[N+](CC)(CC)Cc1ccccc1Cl)Cc1ccccc1Cl` [ambenonium]: 3180; `N=C(N)NC(=N)NCCc1ccccc1` [phenformin]: 4260; `COc1cc(C(C)=O)ccc1OCCCN1CCC(c2noc3cc(F)ccc23)CC1` [iloperidone]: 1950.
Next, `Cc1cc2cc3c(C)cc(=O)oc3c(C)c2o1` [trioxsalen]: 2070; `Cc1ccc(-c2ncc(Cl)cc2-c2ccc(S(C)(=O)=O)cc2)cn1` [etoricoxib]: 3660; `COCCOC(=O)C1=C(C)NC(C)=C(C(=O)OC(C)C)C1c1cccc([N+](=O)[O-])c1` (stereo not given) [nimodipine]: 112.
Next, `CCOC(=O)C1=C(COCCN)NC(C)=C(C(=O)OC)C1c1ccccc1Cl` (stereo not given) [amlodipine]: 8.67; `COc1ccccc1O` [guaiacol]: 2150; `NC(=O)c1ncn([C@@H]2O[C@H](CO)[C@@H](O)[C@H]2O)c1O` [mizoribine]: 2990.
As for `Oc1nc2ccccc2n1C1CCN(CCCC(c2ccc(F)cc2)c2ccc(F)cc2)CC1` [pimozide], the mean motility score amounted to 0.
For the compound `CC(C)(F)C[C@H](N[C@@H](c1ccc(-c2ccc(S(C)(=O)=O)cc2)cc1)C(F)(F)F)C(=O)NC1(C#N)CC1` [odanacatib], the mean motility score came out at 3560.
For `N[C@@H](CCC(=O)O)C(=O)O` [L-glutamate] the value was 3930; for `COc1cc2nc(N(C)CCCNC(=O)C3CCCO3)nc(N)c2cc1OC` (stereo not given) [alfuzosin], 2420.
For `C=CC(=O)N1CCC[C@@H](n2nc(-c3ccc(Oc4ccccc4)cc3)c3c(N)ncnc32)C1` [ibrutinib] the value was 433; for `CCc1cccc2c3c([nH]c12)C(CC)(CC(=O)O)OCC3` (stereo not given) [etodolac], 2190; for `O=C(COc1ccc(Cl)cc1)N1CCN(Cc2ccc3c(c2)OCO3)CC1` [fipexide], 241.
For `CCCCCCCCCC(=O)OC1(c2ccc(Cl)cc2)CCN(CCCC(=O)c2ccc(F)cc2)CC1` [haloperidol decanoate] the value was 4450; for `CC(C)NCC(O)c1ccc(NS(C)(=O)=O)cc1.Cl` (stereo not given) [sotalol hydrochloride], 2900.
In turn, `N#Cc1ccc(C(c2ccc(C#N)cc2)n2cncn2)cc1` [letrozole] registered a mean motility score of 4830.
For `CN(CCOc1ccc(CC2SC(=O)NC2=O)cc1)c1ccccn1` (stereo not given) [rosiglitazone] the value was 603.
Regarding `C#CCN(C)Cc1ccccc1` [pargyline], the mean motility score was 2290.
`Cn1cnc2c(F)c(Nc3ccc(Br)cc3Cl)c(C(=O)NOCCO)cc21` [selumetinib] registered a mean motility score of 3500.
Compound `N[C@@H](CO)C(=O)O` [serine] yielded a mean motility score of 2250.
For `NCCc1ccc(O)c(O)c1` [dopamine] the value was 3440; for `COc1cc2nc(N3CCN(C(=O)C4CCCO4)CC3)nc(N)c2cc1OC.Cl` (stereo not given) [terazosin hydrochloride], 2970.

(Values after the supplement of paper PMC10503962.)
